# IMPase cell inh: qHTS Assay for Identifying the Cell-Membrane Permeable IMPase Inhibitors; inhibition (IP1 accumulation), % at 46.1 µM; 120,000 tested, under 10 active; Inositol monophosphatase 1 (Rattus norvegicus), P97697; CHO-M1 cells, IP1 accumulation, HTRF TR-FRET ratio; AID 901, 2007; active means well fitted curve in the direction sought with a large enough effect in the signal ratio, not every such curve was filed as active; inconclusive means small, poorly fitted or top-dose-only effect, or a change in a side signal; inactive means no such curve, though single readings can be large or run the other way; the % refers to the signal ratio;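 further: cells stimulated with carbachol in lithium chloride buffer; plate controls were DMSO basal wells for no effect and reference inhibitor wells for full effect; higher means more IMPase inhibition seen as more IP1 and lower FRET ratio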
# Target sequence (P97697 whole entry, looked up): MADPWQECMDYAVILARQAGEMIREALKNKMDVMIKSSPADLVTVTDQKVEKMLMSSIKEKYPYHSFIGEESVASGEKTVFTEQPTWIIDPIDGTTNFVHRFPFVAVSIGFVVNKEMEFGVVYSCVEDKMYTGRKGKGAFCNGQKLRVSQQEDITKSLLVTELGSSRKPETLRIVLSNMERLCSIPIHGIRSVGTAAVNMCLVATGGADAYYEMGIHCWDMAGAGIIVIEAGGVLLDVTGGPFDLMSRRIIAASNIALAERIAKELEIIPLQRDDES
#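 CHO-M1 cells (CHO stably expressing M1 receptor), compound up to 46 uM final, stimulated with carbachol (50 uM as added) in buffer with 50mM LiCl, pH 7.4, 30 min at 37C. Cytosolic IP1 read by TR-FRET; AC50 from Hill fits.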
# KinaseGlo FLuc: Counterscreen for Luciferase (Kinase-Glo TM) Inhibition; Luciferin 4-monooxygenase (Photuris pensylvanica), Q27757; Kinase-Glo luciferase, ATP luminescence, 8 min; Potency, µM (highest dose often 38.3 µM), for inactives: at the top dose activity change, negative = inhibition, hits mostly inhibitors; actives 0.28% (n = 200,000); AID 1379, 2008; active means well fitted inhibition curve with a large enough effect; inconclusive means small, poorly fitted or top-dose-only effect; further: potency means the concentration at half of the fitted maximal effect; nearly all actives have a fitted effect of over 60% in size
#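 Luminescence was the read-out, taken after 8-minute incubation at ambient temperature. Luciferase turned over luciferin with 10 uM ATP in imidazole pH 7.2 buffer containing KCl, MgCl2, Tween 20 and BSA.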
# PNC inhibitor: High Content Assay for Compounds that inhibit the Assembly of the Perinucleolar Compartment. PC3M PTB-GFP, PNC prevalence imaging, 16 h; hits give low values. activity change (PNC), negative = inhibition, % at 10 µM. actives 3.1% (n = 140,000). AID 2417, 2010;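 active means readout at or below -70, meaning at least 70% loss of cells showing the perinucleolar compartment, a nuclear body marking cancer cells; inconclusive means readout between -30 and a set limit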;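 further: plate controls were DMSO wells for no effect and camptothecin positive control wells for full effect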
#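 Read-out is percentage of cells bearing a perinucleolar compartment, from automated 20x imaging of fixed, Hoechst-stained PC3M PTB-GFP cells. Cells were seeded 4 h, then exposed 16 h to compound (23 nl of library stock) in duplicate plates.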
# LMNA splice mod: qHTS Assay for Modulators of Lamin A Splicing; HeLa LMNA splicing GFP/RFP minigene ratio, 48 h; Potency, µM (doses to about 46.1 µM), without a hit: top-dose ratio change, negative = inhibition, usual class: inhibitors; actives 0.01% (n = 200,000); AID 1487, 2009; active means well fitted inhibition curve with a large enough effect in the signal ratio, with a control signal flat, not every such curve was filed as active; inconclusive means small, poorly fitted or top-dose-only effect, or effect the other way, or a change in a side signal; the % refers to the signal ratio; further: potency means the concentration at half of the fitted maximal effect
#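 S3 HeLa cells stably expressing lamin A-EGFP splicing minigene plus DsRed2, 600 cells/well, 48 h compound exposure at 37C. Laser-scanning cytometry; analysed as GFP (500-530 nm)/RFP (575-640 nm) total intensity ratio; 0.5% DMSO vehicle.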
# ALDH1A1 inh: qHTS Assay for Inhibitors of Aldehyde Dehydrogenase 1 (ALDH1A1); Potency, µM (highest dose often 75.3 µM), inactives show at the top dose activity, negative = inhibition, hits mostly inhibitors; Purified ALDH1A1, NADH fluorescence, propionaldehyde substrate; actives 7.3% (n = 220,000); Aldehyde dehydrogenase 1A1 (Homo sapiens), P00352;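 further: potency means the concentration at half of the fitted maximal effect; plate controls were no enzyme wells and a reference inhibitor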
# HPGD block: qHTS Assay for Inhibitors of HPGD (15-Hydroxyprostaglandin Dehydrogenase); 15-hydroxyprostaglandin dehydrogenase [NAD(+)] (Homo sapiens), P15428; actives 4.3% (n = 150,000); AID 894, 2007; purified HPGD, NADH fluorescence kinetic, PGE2 substrate; Potency, µM, for the others: at the highest dose activity change, negative = inhibition, most hits filed as inhibitors; further: potency means the concentration at half of the fitted maximal effect
# Target sequence (P15428 whole entry, looked up): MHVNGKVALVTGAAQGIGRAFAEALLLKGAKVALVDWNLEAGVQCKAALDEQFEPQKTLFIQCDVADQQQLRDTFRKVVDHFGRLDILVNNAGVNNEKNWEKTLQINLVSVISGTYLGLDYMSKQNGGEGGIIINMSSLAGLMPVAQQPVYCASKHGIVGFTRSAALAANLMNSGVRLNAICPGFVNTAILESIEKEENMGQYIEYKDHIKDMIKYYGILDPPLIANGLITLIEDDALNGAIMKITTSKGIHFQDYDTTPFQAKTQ
#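 20 nM HPGD preincubated 15 min at room temperature with compound in 50 mM Tris-HCl pH 8, 0.01% Tween 20. Started with 1 mM NAD+ and 30 uM prostaglandin E2; NADH fluorescence (360/450 nm) read 5 times over 30-s intervals, last minus first.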
# Active calls of the source: *; ? = inconclusive; nt = not tested or not shown; [ ] = dose if it differs, or a comment. Only some compounds are listed: those with a hit (about 10% of all), similar ones and a draw of the others. Unless noted, the call rests on the fitted dose curve; in most records, active means well fitted inhibition curve with a large enough effect (not every such curve was filed as active); inconclusive means small, poorly fitted or top-dose-only effect, or another doubt; inactive means no such curve, though single readings can be large or run the other way. Unless noted, on the % scale 0 is the no-effect control and ±100 the full control effect.
SMILES,IMPase cell inh,KinaseGlo FLuc,PNC inhibitor,LMNA splice mod,ALDH1A1 inh,HPGD block
N#Cc1c(N)n(-c2cccc(Cl)c2)c2nc3ccccc3nc12,-6,nt,nt,nt,nt,nt
COCc1[nH]nc2c1C(c1cccc(OC)c1)C(C#N)=C(N)O2 (stereo not given),4,0%,-12,0%,28µM*,-22%
CC(C)(C)C(=O)NC(NC(=O)C(C)(C)C)c1ccc([N+](=O)[O-])cc1,nt,1%,2,10%,6%,-8%
COc1ccc2c(c1)CCc1c(C(=O)NCc3ccc(Cl)cc3)noc1-2,14,3%,12,6%,13µM*,-2%
Nn1c(SCc2cccc(C(F)(F)F)c2)nnc1-c1ccco1,5,-4%,9,-4%,22µM*,-18%
Cc1nc2ccccc2c(=O)n1NC(=O)c1c(O)c2c(n(CC(C)C)c1=O)CCCC2,?,1%,-94*,?,-12%,-16%
O=[N+]([O-])c1cccc(-c2nc(Oc3ccc(Cl)cc3)c3ccccc3n2)c1,nt,-10%,?,?,?,25µM*
CCOC(=O)C1CCN(C(c2ccccc2)c2c(O)cc(C)n(Cc3ccco3)c2=O)CC1 (stereo not given),nt,nt,nt,-15%[46 µM],nt,nt
COC(=O)c1sccc1NC(=O)c1sccc1C,4,1%,-100*,-15%,-4%,?
CCC(C)NC(=O)CSc1nc2c(sc3ccccc32)c(=O)n1CCc1ccccc1 (stereo not given),nt,nt,nt,11%[46 µM],nt,nt
O=[N+]([O-])c1ccc(C(c2sc3nc(-c4ccco4)nn3c2O)N2CCC3(CC2)OCCO3)cc1 (stereo not given),nt,nt,nt,8%[46 µM],nt,nt
O=C(Nc1cc(S(=O)(=O)N2CCOCC2)ccc1O)c1ccc2c(c1)S(=O)(=O)c1ccccc1C2=O,nt,2%,nt,-3%[46 µM],1.1µM*,nt
O=C(NCCCN1CCCC1)C1CCN(C(=O)c2cc3sccc3n2Cc2ccc(F)cc2)CC1,2,2%,21,15%,?,-3%
CCN1CCN(C(=S)NC(C)c2ccccc2)CC1 (stereo not given),nt,-2%,66,-12%,19µM*,-12%
CCOC(=O)N1CCN(c2c(NCc3cccs3)c(=O)c2=O)CC1,-7,0%,7,-25%,?,28µM*
CCCCCCCCCCS(=O)(=O)N/N=C/c1ccc(O)cc1,4,2%,-3,?,13µM*,-25%
CC(=O)OC1CCC2(C)C(=CC=C3C2CCC2(C)C3CCC2C(C)/C=C/C(C)C(C)C)C1(C)C (stereo not given),nt,-6%,nt,nt,7%,-10%
CC(C)(C)C1CCc2c(sc(NC(=O)c3ccc(Cl)cc3)c2C(=O)NCc2ccco2)C1 (stereo not given),3,nt,nt,nt,nt,nt
COC(=O)CNC(=O)c1cccc(-c2ccc(OC)cc2)c1,nt,-1%,nt,nt,-5%,nt
COc1ccc2c(c1)C(=O)[C@H](OC(=O)NCCOc1ccccc1)[C@@H](c1ccc(OC)c(Br)c1)O2,nt,0%,nt,nt,?,-28%
COc1ccc(CNS(=O)(=O)c2cnc(N)nc2)c(OC)c1,nt,nt,nt,-9%[46 µM],nt,nt
COCCNC(=O)C(C)OC(=O)c1nsc(Cl)c1Cl (stereo not given),-9,-2%,21,4%,6%,-2%
CCOC(=O)N1CCC2(CC1)C(C#N)=C(N)Oc1c2c(C)nn1-c1cccc(Cl)c1,7,3%,-22,-17%,13µM*,-11%
CCCCNS(=O)(=O)c1ccc(OC)c(Cl)c1Cl,1,-4%,30,0%,?,-17%
O=C(COCc1cc(-c2ccc(F)cc2)on1)Nc1cc(F)ccc1F,nt,nt,nt,16%[46 µM],nt,nt
SMILES,IMPase cell inh,KinaseGlo FLuc,PNC inhibitor,LMNA splice mod,ALDH1A1 inh,HPGD block
COc1ccc(NC(=S)NC(NC(=O)c2cccc3ccccc23)C(Cl)(Cl)Cl)c([N+](=O)[O-])c1 (stereo not given),2,-3%,-5,?,28µM*,-13%
O=C(OCC(=O)c1cccs1)c1ccc(NC(=O)c2ccco2)cc1,8,-7%,25,8%,18µM*,-30%
Nc1ccc2nc(-c3ccccc3)sc2c1,?,7.9µM*,?,?,?,?
COC(=O)C1=C(C(=O)OC)[C@@H]2N(Cc3ccccc3)c3ccccc3[C@@]23C[C@@H](C(=O)OC)N(S(=O)(=O)c2ccc(C)cc2)C3=N1,nt,-8%[7.66 µM],nt,6%[9.22 µM],-2%[13.5 µM],-7%
Cn1c(N)c(C(=O)COC(=O)c2ccc(S(=O)(=O)N3CCCCC3)cc2)c(=O)n(C)c1=O,nt,2%,nt,nt,1%,nt
COc1ccc(C(=O)Nc2nnc(S(=O)(=O)N(C)c3ccc(Cl)cc3)s2)cc1OC,nt,nt,nt,-19%[46 µM],nt,nt
C/C(=N/NC(=O)CSc1nc2ccccc2n1C)c1ccncc1,nt,2%,nt,nt,10µM*,nt
N/C(=N\OC(=O)c1ccc2ccccc2c1)c1ccccn1,nt,11µM*,nt,-7%[46 µM],2%,nt
N/C(=N\OC(=O)/C=C/c1ccccc1)c1ccccn1,nt,11µM*,nt,-2%[46 µM],2%,nt
C=CCNC(=O)c1onc(CSc2ccc(C(C)C)cc2)c1C(=O)O,2,4%,80,?,-11%,14µM*
C[C@@]1(CCOCc2ccccc2)NC(=O)NC1=O,nt,-2%[7.66 µM],nt,nt,17%[13.5 µM],-3%
O=C(Nc1ccccc1)N1CCC2(CC1)CCN(S(=O)(=O)c1ccccc1)CC2,nt,-2%,nt,nt,12%,-8%
CN(C)Cc1nsc(N(C)C)n1,nt,-2%[7.66 µM],nt,nt,-6%[13.5 µM],1%
CC(C)NC(=S)NNc1nc2ccccc2s1,nt,3%,nt,-3%[46 µM],0.56µM*,nt
Cc1cc(C)cc(N2CCn3c2nc2c3c(=O)n(CCc3ccccc3)c(=O)n2C)c1,nt,nt,nt,1.8µM*,nt,nt
Cc1cc(C)c(C#N)c(SCS(=O)Cc2ccc(Cl)cc2)n1 (stereo not given),10,-4%,10,-4%,?,-17%
O=c1[nH]c(/C(=N\O)c2ccccc2)no1,28,1%,?,14%,24µM*,?
CC(=O)N1CCN(C(=S)NC(=O)c2c(-c3ccccc3Cl)noc2C)CC1,nt,3%,nt,-2%[46 µM],?,nt
COC(=O)C1(C)C=C2C(=C(c3ccccc3)C(=O)C2C)CN1 (stereo not given),nt,1%,nt,nt,?,-3%
[N-]=[N+]=N[C@@H]1[C@H](O)[C@H](CO)O[C@@H]1n1cnc2c(N)ncnc21,nt,-6%[7.66 µM],nt,nt,18%[13.5 µM],-2%
CCOC(=O)CSc1nc(NCc2ccco2)c2ccccc2n1,-1,-3%,6,1%,?,-10%
CCOC(=O)c1noc2ncnc(N3CCC(C)CC3)c12,nt,nt,nt,13%[46 µM],nt,nt
CCC(=O)OCc1cc(=O)n2nc(C3CC3)sc2n1,nt,nt,nt,8%[46 µM],nt,nt

# Screening data from PubChem BioAssay.
